In PubChem BioAssay:
Values joined by “and” are separate entries in the source; they are usually repeats but may differ in a detail not shown here. Identical values can stand only once. Some compounds were tested as several samples or in several runs, with calls that do not always agree. Active and inactive are the calls of the source.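 Rule for the calls, unless noted: active = mean z-score across replicates of 1.96 or higher in either the MELAS or the Rieske mutant cell line; inactive = the rest.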

How the values were obtained:
[1] = hESC survival regulators, cell-based (AID 493140; call rule not given here;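 note: cells exposed to compounds for four days before counting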); conditions: human embryonic stem cell survival screen; stronger effect = higher value
[2] = liver-stage malaria parasite growth inhibition, primary screen, cell-based, HepG2, luciferase luminescence, HepG2 viability (AID 624349; in the data active = parasite load remaining mostly below about 12%, no sharp cut-off; inactive = mostly above about 10%;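 note: 100% = mean of DMSO negative control wells on the same plate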); conditions: P. berghei liver stage in HepG2, luciferase luminescence, concentration not given here; parasite load remaining: stronger effect = lower value; viability: measured here: HepG2 viability without parasites
[3] = stimulators of nuclear beta-catenin in C2C12, primary screen, imaging, WNT3A-conditioned medium, mouse C2C12, NPC library (AID 1117326; in the data active = nuclear beta-catenin stimulation mostly above about 4.2%, no sharp cut-off; inactive = mostly below about 10%); conditions: stronger effect = higher value
[4] = stimulators of insulin release from INS-1E, primary screen, cell-based, 5 mM glucose, NPC library (AID 1117329;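 active = compound raises insulin release from rat beta cells at 5 mM glucose, no numeric limit stated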); conditions: rat INS-1E insulin secretion, at 10 µM, stronger effect = higher value
[5] = growth inhibition of GSK3B-pretreated HCT116 cells – cell-based, CellTiter-Glo, 0.2 to 20 µM (AID 1117336;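 active = compounds lowering colon cancer cell viability after pretreatment blocking the GSK3B kinase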); conditions: HCT116 viability after GSK3B inhibitor, at 20 µM, stronger effect = higher value
[6] = inhibition of endothelial tube formation, primary screen, imaging, VEGF stimulated, CD31 staining, tube area, NPC library (AID 1117340;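 active = compound that reduces growth-factor-driven endothelial tube area in a mixed cell culture, no cutoff stated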); conditions: VEGF-stimulated ADSC/ECFC co-culture, at 10 µM, stronger effect = higher value
[7] = glucagon-like peptide 1 release enhancers, primary assay, NCI-H716 cell line, NPC library (AID 1117341;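 active = compound raises GLP1 secretion from the human gut endocrine cells, with no numeric limit stated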); conditions: NCI-H716 cells, at 10 µM, stronger effect = higher value
[8] = HCT116 colon cancer cell growth inhibition, primary screen, CellTiter-Glo luminescence, NPC library (AID 1117342;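 active = compounds that lower survival of HCT116 colon cancer cells in the luminescence readout, no numeric limit stated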); conditions: at 20 µM (top of the series)
[9] = CellTiter-Glo luminescent readout of SW480 viability loss, NPC library primary (AID 1117343;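 active = compounds that lower viability of the colon cancer cells in the luminescence readout, with no numeric limit stated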); conditions: CellTiter-Glo luminescence; at 20 µM (top of the series) unless noted
[10] = decreased DLD-1 cellular survival, CellTiter-Glo luminescent readout, NPC compound collection, primary HTS (AID 1117346;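 active = compounds that lower survival of DLD-1 colon cancer cells in the luminescence readout, no cutoff given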); conditions: DLD-1 viability, CellTiter-Glo luminescence; at 20 µM (top of the series)
[11] = differential killing of epithelial or mesenchymal cells, primary screen, imaging, PC-3E GFP, TEM4-18 mCherry, co-culture (AID 1345086;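 active = compounds killing one labelled cell type while sparing the other, by normalised counts and ratio limits, not self-fluorescent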;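 for all read-outs here: cells exposed to compound for 72 h before imaging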;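 for red/green cell ratio (normalised): normalised mesenchymal count divided by normalised epithelial count so high means epithelial killing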); conditions: imaging cell counts, at 1 µM; for red/green cell ratio (normalised): actives lie on both sides, counts scaled to control wells, 1 = unselective
[12] = sensitizers of A549 cells to miR-34 induction, primary screen, imaging, A549 dox-inducible miR-34, nuclei and caspase counts (AID 1347080;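 active = compounds whose cell count with miR-34 switched on is under 0.7 times the count with it off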); conditions: A549 miR-34 inducible, Hoechst nuclei count, 48 h
[13] = survival rescue of mitochondrial mutant cells in low glucose, primary screen, MELAS cybrids, Rieske KO mouse fibroblasts, CellTiter-Glo (AID 1508586);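 note: z relative to plate mean and SD of compound and empty wells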
[14] = biological target: NAD(+) hydrolase SARM1 (Homo sapiens) (UniProt Q6SZW1); assay: SARM1 TIR NADase inhibitors, cell lysate, NAD-Glo luminescence (AID 1508614;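 active = compound whose remaining NAD level is above about 45 nM, limit read from the data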;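 note: higher remaining NAD means stronger inhibition of SARM1 NADase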); conditions: SAM-TIR HEK293T lysate NADase, at 1 µM, stronger effect = higher value
[15] = measured here: epithelial PC-3E GFP cell survival
[16] = measured here: mesenchymal TEM4-18 mCherry cell survival
[17] = stronger effect = lower value, cell number ratio, induced over uninduced
[18] = measured here: relative caspase fold change +Dox/-Dox
[19] = measured here: total cells with miR-34 induction, stronger effect = lower value
[20] = measured here: total cells without miR-34 induction
[21] = MELAS cybrid survival, CellTiter-Glo 48 h, stronger effect = higher value
[22] = Rieske KO mouse fibroblast survival, CellTiter-Glo 72 h

Sequence of NAD(+) hydrolase SARM1 (Homo sapiens) (Q6SZW1 whole entry, looked up): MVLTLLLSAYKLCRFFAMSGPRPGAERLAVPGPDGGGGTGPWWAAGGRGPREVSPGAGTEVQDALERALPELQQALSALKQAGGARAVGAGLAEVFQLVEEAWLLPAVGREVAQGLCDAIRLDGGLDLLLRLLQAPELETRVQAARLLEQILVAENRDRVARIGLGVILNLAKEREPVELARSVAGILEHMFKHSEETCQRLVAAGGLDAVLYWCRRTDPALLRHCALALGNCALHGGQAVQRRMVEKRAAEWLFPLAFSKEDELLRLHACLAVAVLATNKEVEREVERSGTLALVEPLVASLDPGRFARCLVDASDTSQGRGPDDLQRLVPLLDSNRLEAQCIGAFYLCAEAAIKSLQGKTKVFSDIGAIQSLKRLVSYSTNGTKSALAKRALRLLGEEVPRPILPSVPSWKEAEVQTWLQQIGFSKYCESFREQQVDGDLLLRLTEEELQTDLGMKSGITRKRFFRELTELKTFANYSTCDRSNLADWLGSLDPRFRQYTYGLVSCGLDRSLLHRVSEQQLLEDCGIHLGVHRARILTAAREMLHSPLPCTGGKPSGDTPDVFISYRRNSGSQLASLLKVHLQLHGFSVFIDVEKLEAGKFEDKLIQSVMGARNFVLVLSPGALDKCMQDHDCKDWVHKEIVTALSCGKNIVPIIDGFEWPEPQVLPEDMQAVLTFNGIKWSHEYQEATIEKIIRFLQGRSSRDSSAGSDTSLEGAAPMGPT

CN(C)CCN(Cc1ccc(Cl)cc1)c1ccccn1
survival [1]: 0.25 (inactive)
parasite load remaining [2]: 93.8% (inactive)
viability [2]: 98.9%
nuclear beta-catenin stimulation ([3]; at 10 µM): 1.9% (inactive)
nuclear beta-catenin stimulation ([3]; stimulation, at 2 µM): 1.4%
insulin secretion stimulation [4]: 88.8% (active)
viability decrease [5]: -112% (inactive)
tube area decrease [6]: -2% (inactive)
GLP1 secretion stimulation [7]: 7% (inactive)
inhibition of viability [8]: 30.7% (inactive)
viability decrease (inhibition) [9]: 41.9% (inactive)
viability decrease (inhibition) [10]: 2.4% (inactive)
red/green cell ratio (normalised) [11]: 0.8 (inactive)
normalised cell number [11, 15]: 1.16
normalised cell number [11, 16]: 0.92
fold change [12, 17]: 0.853 (inactive)
fold change [12, 18]: 1.28
cell count [12, 19]: 7570
cell count [12, 20]: 8880
z-score [13, 21]: -0.0317 (inactive)
z-score [13, 22]: -0.776
remaining NAD [14]: 10 nM (inactive)

COc1cccc2c1C(=O)c1c(O)c3c(c(O)c1C2=O)C[C@@](O)(C(C)=O)C[C@@H]3O[C@H]1C[C@H](N)[C@H](O)[C@H](C)O1
parasite load remaining [2]: -58.1% (inactive) and -0.15% (inactive) and 3.79% (active)
viability [2]: 28.9% and 25.6% and 228%
nuclear beta-catenin stimulation ([3]; at 10 µM): 61.7% (active)
nuclear beta-catenin stimulation ([3]; stimulation, at 2 µM): 102%
insulin secretion stimulation [4]: -0.6% (inactive)
viability decrease [5]: 65.5% (active)
tube area decrease [6]: -9.1% (active)
GLP1 secretion stimulation [7]: 3.4% (inactive)
inhibition of viability [8]: 88.6% (active)
viability decrease (inhibition) [9]: 127% (active)
viability decrease (inhibition) [10]: 93.9% (active)
red/green cell ratio (normalised) [11]: 2.72 (active)
normalised cell number [11, 15]: 0.23
normalised cell number [11, 16]: 0.62
fold change [12, 17]: 0.88 (inactive) and 0.929 (inactive) and 0.993 (inactive)
fold change [12, 18]: 0.91 and 1.93 and 1.28
cell count [12, 19]: 2140 and 2610 and 2580
cell count [12, 20]: 2420 and 2800 and 2590
z-score [13, 21]: -1.94 (inactive) and 4.97 (active)
z-score [13, 22]: -1.44 and -0.671
remaining NAD [14]: 10 nM (inactive)

CC(C)Cn1cnc2c(N)nc3ccccc3c21
parasite load remaining [2]: 11.9% (inactive)
viability [2]: 62.5%
nuclear beta-catenin stimulation ([3]; at 10 µM): 1.6% (inactive)
nuclear beta-catenin stimulation ([3]; stimulation, at 2 µM): 0.2%
insulin secretion stimulation [4]: 0% (inactive)
viability decrease [5]: -1.15% (inactive)
tube area decrease [6]: -3.6% (inactive)
GLP1 secretion stimulation [7]: 0.6% (inactive)
inhibition of viability [8]: -6.6% (inactive)
viability decrease (inhibition) [9]: 49.5% (inactive)
viability decrease (inhibition) [10]: 0.7% (inactive)
red/green cell ratio (normalised) [11]: 1.33 (inactive)
normalised cell number [11, 15]: 1.11
normalised cell number [11, 16]: 1.48
fold change [12, 17]: 0.846 (inactive)
fold change [12, 18]: 0.971
cell count [12, 19]: 9200
cell count [12, 20]: 10900
z-score [13, 21]: 0.0496 (inactive) and 0.611 (inactive)
z-score [13, 22]: 0.716 and 0.772
remaining NAD [14]: 10 nM (inactive)

C[C@H]1[C@H](NC(=O)/C(=N/OC(C)(C)C(=O)O)c2csc(N)n2)C(=O)N1S(=O)(=O)O (stereo in doubt)
nuclear beta-catenin stimulation ([3]; at 10 µM): 5% (inactive)
nuclear beta-catenin stimulation ([3]; stimulation, at 2 µM): -0.4%
insulin secretion stimulation [4]: 0.1% (inactive)
viability decrease [5]: -16.4% (inactive)
tube area decrease [6]: 11.9% (inactive)
GLP1 secretion stimulation [7]: -1.9% (inactive)
inhibition of viability [8]: 0.97% (inactive)
viability decrease (inhibition) [9]: 25.1% (inactive)
viability decrease (inhibition) [10]: -11.3% (inactive)
red/green cell ratio (normalised) [11]: 1.32 (inactive)
normalised cell number [11, 15]: 0.82
normalised cell number [11, 16]: 1.08

Cn1c(=O)c2c(ncn2CC2OCCO2)n(C)c1=O
parasite load remaining [2]: 22.8% (inactive)
viability [2]: 112%
nuclear beta-catenin stimulation ([3]; at 10 µM): 2.7% (inactive)
nuclear beta-catenin stimulation ([3]; stimulation, at 2 µM): 1.1%
insulin secretion stimulation [4]: -2.4% (inactive)
viability decrease [5]: -0.95% (inactive)
tube area decrease [6]: -3.4% (inactive)
GLP1 secretion stimulation [7]: -1.2% (inactive)
inhibition of viability [8]: 16.1% (inactive)
viability decrease (inhibition) [9]: 46.8% (inactive)
viability decrease (inhibition) [10]: 11.7% (inactive)
red/green cell ratio (normalised) [11]: 0.85 (inactive)
normalised cell number [11, 15]: 1.16
normalised cell number [11, 16]: 0.98
fold change [12, 17]: 0.901 (inactive) and 0.895 (inactive)
fold change [12, 18]: 0.475 and 1.33
cell count [12, 19]: 8400 and 9760
cell count [12, 20]: 9320 and 10900
z-score [13, 21]: -0.299 (inactive) and -0.511 (inactive) and 0.326 (inactive)
z-score [13, 22]: -0.174 and -0.641 and -0.268
remaining NAD [14]: 10 nM (inactive)
